# From PMC7862700, “An all-to-all approach to the identification of sequence-specific readers for epigenetic DNA modifications on cytosine”
# Columns and labels:
# Test in all cases: DAPPL (digital affinity profiling via proximity ligation, sequencing); 10 mM Tris-HCl pH 7.5, 50 mM NaCl, 1 mM DTT, 4% glycerol, room temperature, 30 min; GST-TFs on glutathione beads, 16-mer random dsDNA library, 0.1% formaldehyde crosslink after washing; high values mean tight binding
# [1] = molecular target: T1, FEV (Homo sapiens, UniProt Q99581 1-238); settings: protein: recombinant; tags: N-terminal GST; dsDNA, one strand shown
# T1 sequence: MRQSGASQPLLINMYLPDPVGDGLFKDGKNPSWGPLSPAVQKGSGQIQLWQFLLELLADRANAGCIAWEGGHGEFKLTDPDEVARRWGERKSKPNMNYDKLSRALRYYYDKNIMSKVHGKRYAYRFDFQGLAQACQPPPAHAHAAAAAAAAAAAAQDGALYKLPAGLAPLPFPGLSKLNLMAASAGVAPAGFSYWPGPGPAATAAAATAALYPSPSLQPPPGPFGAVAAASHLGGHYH
# In short: (§1)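 A tag-only sample was pooled with DNA-barcoded human transcription factors that had been expressed in yeast as GST fusions and captured on glutathione beads. The pools were incubated for 30 min at room temperature with 200 nmole of a random double-stranded 16-mer DNA library in Tris/NaCl/DTT/glycerol buffer, then washed, crosslinked with 0.1% formaldehyde, proximity-ligated (BsaI/T4 ligase, 1 h, 37 °C), PCR-amplified and sequenced on an Illumina NextSeq500. Binding signal is each hexamer's read frequency for a factor divided by its frequency for the tag-only sample.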
# [2] = molecular target: ETV5 (Homo sapiens, UniProt P41161 1-510); settings: protein: recombinant; tags: N-terminal GST; dsDNA, one strand shown
# Chain of ETV5 (P41161 whole entry): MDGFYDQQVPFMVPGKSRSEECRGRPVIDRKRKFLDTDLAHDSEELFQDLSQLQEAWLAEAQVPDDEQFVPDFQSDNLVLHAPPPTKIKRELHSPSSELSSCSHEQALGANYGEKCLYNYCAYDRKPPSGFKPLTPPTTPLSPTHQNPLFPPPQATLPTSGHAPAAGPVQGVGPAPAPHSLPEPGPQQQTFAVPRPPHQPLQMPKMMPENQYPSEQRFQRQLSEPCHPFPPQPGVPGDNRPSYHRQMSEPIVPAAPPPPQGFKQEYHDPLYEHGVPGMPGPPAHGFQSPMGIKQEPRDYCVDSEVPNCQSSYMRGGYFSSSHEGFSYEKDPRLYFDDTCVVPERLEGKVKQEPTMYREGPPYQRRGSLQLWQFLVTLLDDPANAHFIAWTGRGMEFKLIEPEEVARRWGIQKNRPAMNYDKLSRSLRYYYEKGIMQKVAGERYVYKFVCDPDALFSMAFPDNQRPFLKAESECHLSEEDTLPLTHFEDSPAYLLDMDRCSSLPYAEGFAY
# In short: as §1
# [3] = molecular target: HSF1 (Homo sapiens, UniProt Q00613 1-529); settings: protein: recombinant; tags: N-terminal GST; chain copies: 3; dsDNA, one strand shown
# Chain of HSF1 (Q00613 whole entry): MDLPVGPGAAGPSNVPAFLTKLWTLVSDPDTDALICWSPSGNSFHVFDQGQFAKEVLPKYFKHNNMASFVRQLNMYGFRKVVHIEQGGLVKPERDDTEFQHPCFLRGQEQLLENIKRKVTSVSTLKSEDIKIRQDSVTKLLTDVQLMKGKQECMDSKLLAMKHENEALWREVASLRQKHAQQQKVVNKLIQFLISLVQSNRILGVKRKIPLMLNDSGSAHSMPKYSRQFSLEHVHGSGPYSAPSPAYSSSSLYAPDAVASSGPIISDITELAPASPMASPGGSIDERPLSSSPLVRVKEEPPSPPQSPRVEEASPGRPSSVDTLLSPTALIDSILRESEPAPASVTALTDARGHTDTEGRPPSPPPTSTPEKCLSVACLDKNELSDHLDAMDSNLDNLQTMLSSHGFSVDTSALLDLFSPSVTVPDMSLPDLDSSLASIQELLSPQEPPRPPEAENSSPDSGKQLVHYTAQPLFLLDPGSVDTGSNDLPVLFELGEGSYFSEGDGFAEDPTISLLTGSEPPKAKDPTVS
# In short: as §1
# [4] = molecular target: T2, SPIC (Homo sapiens, UniProt Q8N5J4 1-248); settings: protein: recombinant; tags: N-terminal GST; dsDNA, one strand shown
# T2 sequence: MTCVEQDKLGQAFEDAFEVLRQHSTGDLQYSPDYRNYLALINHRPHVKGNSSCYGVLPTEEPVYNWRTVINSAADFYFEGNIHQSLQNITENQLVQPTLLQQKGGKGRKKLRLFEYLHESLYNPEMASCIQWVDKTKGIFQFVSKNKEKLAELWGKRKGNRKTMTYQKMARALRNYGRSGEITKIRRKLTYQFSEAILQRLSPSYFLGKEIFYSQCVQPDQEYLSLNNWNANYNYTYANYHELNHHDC
# In short: as §1
# [5] = molecular target: ELF4 (Homo sapiens, UniProt Q99607 1-663); settings: protein: recombinant; tags: N-terminal GST; dsDNA, one strand shown
# Chain of ELF4 (Q99607 whole entry): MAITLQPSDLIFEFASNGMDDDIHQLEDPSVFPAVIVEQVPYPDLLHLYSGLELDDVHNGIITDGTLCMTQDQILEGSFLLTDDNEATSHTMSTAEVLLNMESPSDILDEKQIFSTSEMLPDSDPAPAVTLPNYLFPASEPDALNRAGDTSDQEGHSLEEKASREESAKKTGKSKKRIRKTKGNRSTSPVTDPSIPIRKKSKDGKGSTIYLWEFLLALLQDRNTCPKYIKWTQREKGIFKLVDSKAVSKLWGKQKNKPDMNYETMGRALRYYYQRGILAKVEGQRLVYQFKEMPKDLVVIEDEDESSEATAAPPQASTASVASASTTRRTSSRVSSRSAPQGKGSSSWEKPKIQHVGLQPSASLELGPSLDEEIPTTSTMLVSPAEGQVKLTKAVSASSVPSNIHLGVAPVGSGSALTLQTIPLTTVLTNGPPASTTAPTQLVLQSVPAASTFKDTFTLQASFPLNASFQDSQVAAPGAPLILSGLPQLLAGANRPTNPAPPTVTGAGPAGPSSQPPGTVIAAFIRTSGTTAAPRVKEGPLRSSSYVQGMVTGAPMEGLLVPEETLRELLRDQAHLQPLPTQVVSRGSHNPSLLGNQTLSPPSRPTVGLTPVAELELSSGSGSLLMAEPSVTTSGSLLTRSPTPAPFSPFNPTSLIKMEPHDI
# In short: as §1
# [6] = molecular target: T3, ELK4 (Homo sapiens, UniProt P28324-2 1-405); settings: protein: recombinant; tags: N-terminal GST; dsDNA, one strand shown
# T3 sequence: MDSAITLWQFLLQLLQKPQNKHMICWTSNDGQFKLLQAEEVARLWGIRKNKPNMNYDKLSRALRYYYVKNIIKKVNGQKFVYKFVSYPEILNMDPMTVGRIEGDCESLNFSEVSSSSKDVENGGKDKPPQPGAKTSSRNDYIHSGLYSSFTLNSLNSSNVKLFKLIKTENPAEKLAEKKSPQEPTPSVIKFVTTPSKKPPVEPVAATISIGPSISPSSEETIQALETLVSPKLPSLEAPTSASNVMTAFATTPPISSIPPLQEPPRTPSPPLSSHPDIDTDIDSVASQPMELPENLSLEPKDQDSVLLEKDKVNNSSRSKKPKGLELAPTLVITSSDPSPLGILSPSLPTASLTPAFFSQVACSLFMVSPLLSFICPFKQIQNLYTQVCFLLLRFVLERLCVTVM
# In short: as §1
# [7] = molecular target: T4, ETV2 (Homo sapiens, UniProt O00321 1-342); settings: protein: recombinant; tags: N-terminal GST; dsDNA, one strand shown
# T4 sequence: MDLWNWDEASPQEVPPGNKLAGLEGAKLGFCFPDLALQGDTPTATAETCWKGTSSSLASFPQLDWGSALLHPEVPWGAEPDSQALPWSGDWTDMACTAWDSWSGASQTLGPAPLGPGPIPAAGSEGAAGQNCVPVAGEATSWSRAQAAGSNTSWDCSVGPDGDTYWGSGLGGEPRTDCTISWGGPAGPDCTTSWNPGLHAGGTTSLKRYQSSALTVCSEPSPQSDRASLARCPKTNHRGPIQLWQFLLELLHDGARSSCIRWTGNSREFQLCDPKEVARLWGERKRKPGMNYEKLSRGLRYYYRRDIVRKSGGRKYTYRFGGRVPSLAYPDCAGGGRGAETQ
# In short: as §1
# [8] = molecular target: T5, ELF3 (Homo sapiens, UniProt P78545 1-371); settings: protein: recombinant; tags: N-terminal GST; dsDNA, one strand shown
# T5 sequence: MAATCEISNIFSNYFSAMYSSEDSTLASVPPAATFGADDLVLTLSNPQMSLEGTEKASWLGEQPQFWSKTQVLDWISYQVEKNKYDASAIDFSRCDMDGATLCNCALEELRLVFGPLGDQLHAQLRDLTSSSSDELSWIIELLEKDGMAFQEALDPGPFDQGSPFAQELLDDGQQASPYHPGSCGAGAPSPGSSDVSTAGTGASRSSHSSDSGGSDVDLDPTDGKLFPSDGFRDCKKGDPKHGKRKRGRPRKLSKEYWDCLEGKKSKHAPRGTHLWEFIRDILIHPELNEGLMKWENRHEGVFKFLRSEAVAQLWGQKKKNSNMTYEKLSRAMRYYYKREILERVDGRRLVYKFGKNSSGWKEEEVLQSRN
# In short: as §1
# [9] = molecular target: CRX (Homo sapiens, UniProt O43186 1-299); settings: protein: recombinant; tags: N-terminal GST; dsDNA, one strand shown
# Chain of CRX (O43186 whole entry): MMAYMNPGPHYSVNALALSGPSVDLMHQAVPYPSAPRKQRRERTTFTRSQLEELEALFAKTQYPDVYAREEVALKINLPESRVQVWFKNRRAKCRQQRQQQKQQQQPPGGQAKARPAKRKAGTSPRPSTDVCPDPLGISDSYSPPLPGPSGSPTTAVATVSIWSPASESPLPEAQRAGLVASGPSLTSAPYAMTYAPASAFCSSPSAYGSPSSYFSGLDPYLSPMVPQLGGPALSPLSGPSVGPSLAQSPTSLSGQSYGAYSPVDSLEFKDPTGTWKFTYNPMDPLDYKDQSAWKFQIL
# In short: as §1
# [10] = molecular target: ETV1 (Homo sapiens, UniProt P50549 1-477); settings: protein: recombinant; tags: N-terminal GST; dsDNA, one strand shown
# Chain of ETV1 (P50549 whole entry): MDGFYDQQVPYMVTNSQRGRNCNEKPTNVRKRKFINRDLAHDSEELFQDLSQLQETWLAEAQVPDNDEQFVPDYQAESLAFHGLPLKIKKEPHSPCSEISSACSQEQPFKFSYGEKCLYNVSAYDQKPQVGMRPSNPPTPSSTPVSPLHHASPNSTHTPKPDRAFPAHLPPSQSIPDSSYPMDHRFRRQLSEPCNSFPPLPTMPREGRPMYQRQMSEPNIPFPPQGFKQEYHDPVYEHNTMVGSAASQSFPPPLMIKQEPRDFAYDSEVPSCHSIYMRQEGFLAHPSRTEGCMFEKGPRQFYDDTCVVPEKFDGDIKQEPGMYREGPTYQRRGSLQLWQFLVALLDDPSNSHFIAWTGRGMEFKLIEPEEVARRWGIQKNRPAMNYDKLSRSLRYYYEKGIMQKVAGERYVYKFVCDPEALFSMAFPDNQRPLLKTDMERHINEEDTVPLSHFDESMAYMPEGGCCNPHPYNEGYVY
# In short: as §1
sequence,measurement,setting,value
TTGATG,binding signal,[1],"1.52 fold enrichment (6-mer frequency, TF over GST control)"
same,binding signal,[2],"1.73 fold enrichment (6-mer frequency, TF over GST control)"
same,binding signal,[3],"1.43 fold enrichment (6-mer frequency, TF over GST control)"
same,binding signal,[4],"1.59 fold enrichment (6-mer frequency, TF over GST control)"
same,binding signal,[5],"1.63 fold enrichment (6-mer frequency, TF over GST control)"
same,binding signal,[6],"1.52 fold enrichment (6-mer frequency, TF over GST control)"
same,binding signal,[7],"1.53 fold enrichment (6-mer frequency, TF over GST control)"
same,binding signal,[8],"1.81 fold enrichment (6-mer frequency, TF over GST control)"
same,binding signal,[9],"1.5 fold enrichment (6-mer frequency, TF over GST control)"
same,binding signal,[10],"1.67 fold enrichment (6-mer frequency, TF over GST control)"
